Test results published in PubChem BioAssay (NCI).
The panel holds about 79,000 compounds, 15% with a hit somewhere; the sample as a whole holds those more often. Cut-off read from the data, not from the text of the source: active = growth inhibition above about 70%; inactive = the rest.

Columns and labels:
[1] = NCI Yeast Anticancer Drug Screen. Data for the rad50 strain (AID 155);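 note: 0% = growth of vehicle-only cultures of the same strain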; details: S. cerevisiae rad50 strain growth inhibition; at 50.0 µM; hits give high values
Summary of the method: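 Compounds were tested on a yeast strain with an engineered DNA damage repair alteration; the reported value is growth inhibition normalised to vehicle treatment.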

[2] = NCI Yeast Anticancer Drug Screen. Data for the mec2-1 strain (AID 157); details: S. cerevisiae mec2-1 strain, at 50.0 µM, hits give high values
Summary of the method: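 mec2-1 yeast strain, carrying an alteration in DNA damage repair or cell cycle control, was exposed to compounds; growth inhibition was measured relative to vehicle-treated controls.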

[3] = NCI Yeast Anticancer Drug Screen. Data for the sgs1 mgt1 strain (AID 161);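 note: 0% = growth of cultures given vehicle only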; details: S. cerevisiae sgs1 mgt1 strain, at 50.0 µM, hits give high values
Summary of the method: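 Growth of a repair-deficient yeast mutant was monitored after compound treatment and expressed as inhibition relative to vehicle-treated cultures.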

[4] = NCI Yeast Anticancer Drug Screen. Data for the cln2 rad14 strain (AID 165);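 note: 0% = growth equal to vehicle treated cultures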; details: S. cerevisiae cln2 rad14 strain, at 50.0 µM, hits give high values
Summary of the method: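 Yeast carrying cln2 and rad14 alterations (cell cycle control and DNA damage repair) were exposed to compounds. Growth inhibition was measured against vehicle-treated controls.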

[5] = NCI Yeast Anticancer Drug Screen. Data for the bub3 strain (AID 167); details: S. cerevisiae bub3 mutant strain, at 50.0 µM, hits give high values
Summary of the method: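 Growth of a checkpoint-deficient yeast mutant is measured after compound exposure. Values represent inhibition relative to vehicle.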

[6] = NCI Yeast Anticancer Drug Screen. Data for the mlh1 rad18 strain (AID 175); details: S. cerevisiae mlh1 rad18 strain growth inhibition; at 50.0 µM; hits give high values
Summary of the method: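 Growth inhibition of the yeast strain was measured after compound exposure and expressed relative to vehicle-treated controls. The strain carries defined defects in DNA damage repair.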

Measured: growth inhibition

COc1ccc(-c2coc3c4c(c5c(c3c2=O)OC(C)(C)CC5)OC(C)(C)C=C4)cc1OC
inactive: [1] 11.3% | [2] 10.8% | [3] 15.7% | [4] 38% | [5] 18.1% | [6] 39.5%

O=C1/C(=C\c2ccccc2)C2C3CCC(C3)C2/C1=C\c1ccccc1 (centres undefined)
inactive: [1] -3.55% | [2] 0.55% | [3] 4.6% | [4] -63.8% | [5] 11.1% | [6] -17.4%

CCN(CC)CCSSCCN(CC)CC
inactive: [1] -9% | [2] 3.7% | [3] -7.05% | [4] -15.2% | [5] 2.35% | [6] 5.3%

CC1(C)C(CBr)=[N+]([O-])C(C)(C)N1O
inactive: [1] 4.8% | [2] -0.6% | [3] -15.2% | [4] 13.6% | [5] -12.9% | [6] 21.6%

CC(=O)Oc1c(OC(C)C)c(C)c(O[Si](C(C)C)(C(C)C)C(C)C)c2[nH]c3ccccc3c12
inactive: [1] 33.9% | [2] -5.05% | [3] -23.2% | [4] -10.9% | [5] -12.4% | [6] -29.7%

Cc1cc(N=Nc2ccc(C(=O)O)cc2)c(N)cc1N
inactive: [1] -34.5% | [2] -5.55% | [3] -7.1% | [4] -21.4% | [5] 9.7% | [6] -7.5%

CN1CCS(=O)(=O)NC(Cc2ccccc2)C(=O)N2CCCC2C1=O (centres undefined)
inactive: [1] -6.5% | [2] -13.2% | [3] -4.5% | [4] 29.6% | [5] -11.7% | [6] -8.5%

COc1cccc(-c2nc(-c3cnccn3)n(Cc3ccccc3)n2)c1
inactive: [1] -49.1% | [2] -60.7% | [3] -59.8% | [4] -22% | [5] -46.5% | [6] -38.8%

O=[N+]([O-])c1ccc(Sc2ccc([N+](=O)[O-])cc2)cc1
inactive: [1] 2.35% | [2] 1.45% | [3] 8% | [4] 22.6% | [5] -0.1% | [6] 11.3%

CC(=O)Nc1ccc(/C=C2\CCOC2=O)cc1[N+](=O)[O-]
inactive: [1] 6.8% | [2] 8.2% | [3] 7.15% | [4] 57.5% | [5] 8% | [6] 3.6%

CC1=C(C#N)C(C)(C)c2ccccc21
inactive: [1] 19.9% | [2] -10.9% | [3] 1.9% | [4] -25.9% | [5] 10% | [6] -13.2%

CCSC(SCC)C(O)C(O)C(O)C(C)O (centres undefined)
inactive: [1] 31.8% | [2] 1.55% | [3] 4% | [4] -34.1% | [5] -5.05% | [6] 6.55%

COc1ccc(C2OCC3(O)C(c4ccc(OC)c(OC)c4)OCC23)cc1OC (centres undefined)
inactive: [1] -0.85% | [2] -3.15% | [3] -1.35% | [4] 19.4% | [5] -9.8% | [6] 6.85%

Cc1nc2nc(N)nnc2c(=O)[nH]1
inactive: [1] -7.25% | [2] 3.2% | [3] -18.8% | [4] -13.8% | [5] -1.75% | [6] -0.1%

O=c1[nH]c(N2CCN(c3ccccc3)CC2)nc2cc3ccccc3cc12
inactive: [1] 2.55% | [2] -10.6% | [3] -13.6% | [4] -26.8% | [5] -5.15% | [6] -16.9%

Cn1c(-c2ccccc2)c/c(=N\NS(C)(=O)=O)c2cc(S(=O)(=O)O)ccc21
inactive: [1] -7.1% | [2] -27.7% | [3] -0.25% | [4] -3% | [5] 11.2% | [6] 10.2%

COc1ccc(N)nn1
inactive: [1] 1.6% | [2] -6.9% | [3] -9.15% | [4] 7.5% | [5] 4.75% | [6] -10.2%

CC(C)N1CC2CC(CN(C(=O)c3ccc(Cl)cc3)C2)C1
inactive: [1] -30.4% | [2] -8.45% | [3] -8.25% | [4] 2.95% | [5] -16.4% | [6] -5.9%

ONc1ccc(Cl)cc1
inactive: [1] -8.85% | [2] -11.8% | [3] -2.7% | [4] -10.8% | [5] 21.1% | [6] -6.6%

COc1nc2c(c(O)c(C)c(=O)n2OC2OCC(OC(C)=O)C(OC(C)=O)C2OC(C)=O)c(=O)n1C (centres undefined)
inactive: [1] -0.15% | [2] -19.4% | [3] -30.6% | [4] -1.85% | [5] -10.3% | [6] -20.8%

Cc1ccc2[nH]c(C)c(C(=O)c3ccncc3)c2c1
inactive: [1] -2.75% | [2] -15.4% | [3] 4.15% | [4] -8.35% | [5] -10.7% | [6] -9.45%

O=C(c1ccccc1)C(O)(c1ccccc1)C1CCCC/C1=N\N(c1ccccc1)c1ccccc1 (centres undefined)
inactive: [1] 37% | [2] 31.4% | [3] 29.9% | [4] 32.7% | [5] -20.4% | [6] 37.3%

COc1cc(/C=C2\N=C(C)N(n3c(-c4ccccc4)nc4ccccc4c3=O)C2=O)cc(OC)c1OC
inactive: [1] -20.4% | [2] 19.6% | [3] 29.6% | [4] 2.7% | [5] 16.2% | [6] 7.3%

CCCC/C=C/C1C=CC(CCCCCCCC(=O)OCC)C(C(=O)OCC)C1 (centres undefined) (tested in a mixture with another compound)
inactive: [1] 21% | [2] 8.75% | [3] 20% | [4] 17.4% | [5] 2.2% | [6] -13.4%

CN1CCC2(C1)C1CC3CC(C1)CC2C3 (centres undefined)
inactive: [1] 1.2% | [2] -13.9% | [3] -8.5% | [4] -7.3% | [5] 3.4% | [6] -9.35%

CN(C)c1cccc2c1C(=O)C=CC21c2ccc(N(C)C)c3c(N(C)C)ccc(c23)C(c2ccccc2)C1c1ccccc1 (centres undefined)
inactive: [1] -6.15% | [2] -11.4% | [3] -4.55% | [4] -27.3% | [5] -31.6% | [6] -8.75%

S=C(NCCCN1Cc2ccccc2C1)Nc1ccccc1
inactive: [1] 15.4% | [2] -4.1% | [3] 3.15% | [4] -16.1% | [5] 4.85% | [6] -10.6%

O=S(=O)(O)SCC1=NCCCCN1
inactive: [1] -2.95% | [2] -5.7% | [3] -6.35% | [4] -9.4% | [5] -14.4% | [6] 0.05%

O=C(O)CCC(=O)CCc1ccccc1C(=O)O
inactive: [1] 12.3% | [2] -15.8% | [3] 4.3% | [4] -38.1% | [5] -23.1% | [6] 7.85%

Cc1ccc(Sc2cccc3c2C(=O)c2c(Sc4ccc(C)cc4)cccc2C3(Br)c2ccccc2)cc1
inactive: [1] 13.9% | [2] -8.95% | [3] -2.95% | [4] -27.2% | [5] -0.15% | [6] 0.1%

O=C(N/N=C/c1ccc(O)cc1)c1ccccc1NC(=O)C1CC1
inactive: [1] 3.25% | [2] 23.7% | [3] 18.9% | [4] 2.55% | [5] -0.85% | [6] -21.1%

O=C(O)CCC1COc2ccccc2O1 (centres undefined)
inactive: [1] -12.2% | [2] -8.35% | [3] 0.8% | [4] -9.5% | [5] -14% | [6] -9.35%

CCB1OC2C(COC(C)=O)OC(OC(C)=O)C2O1 (centres undefined)
inactive: [1] -7.4% | [2] -9.6% | [3] -9.55% | [4] -9.25% | [5] -6.9% | [6] -10.1%

CCC(=O)/C=C/c1ccccc1O
inactive: [1] 11.6% | [2] 9.55% | [3] 31.4% | [4] 17.4% | [5] 20.4% | [6] 13.3%

O=CNCC1(c2ccccc2)CCN(Cc2ccccc2)CC1
inactive: [1] -2.4% | [2] -23.8% | [3] 3.4% | [4] 2.05% | [5] 3.55% | [6] 8.45%

c1ccc2c(c1)NC(SSC1Nc3ccccc3S1)S2 (centres undefined)
inactive: [1] -2.4% | [2] -21.1% | [3] -2.65% | [4] -0.55% | [5] -11.1% | [6] 1.65%

COCCCNC(=O)C1C(=O)N(CCCOC)C(=O)/C1=N\N (centres undefined)
inactive: [1] 5.15% | [2] 21.1% | [3] 12.1% | [4] -9.3% | [5] -2.25% | [6] 17.1%

CN(C)CCCOc1ccc(/C=C2/CCC/C(=C/c3ccc(OCCCN(C)C)cc3)C2=O)cc1
inactive: [1] 22.6% | [2] 14.8% | [3] 19.8% | [4] 26.1% | [5] 18.7% | [6] 3.35%

COc1ccc(C(C)c2cc3c(cc2OC)OCO3)cc1 (centres undefined)
inactive: [1] 9.25% | [2] -32.6% | [3] 15.2% | [4] 3.35% | [5] 3% | [6] 10.9%
